Consider 21 compounds from PubChem BioAssay (NCI).

The panel holds about 79,000 compounds, 15% with a hit somewhere; the sample as a whole holds those more often. Unmarked numbers belong to inactive results. Activity calls are given as the source filed them. Rule as the data show it: active = growth inhibition above about 70%; inactive = the rest.

The nature of assay [1]: NCI Yeast Anticancer Drug Screen. Data for the rad50 strain (AID 155).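 Also: 0% = growth of vehicle-only cultures of the same strain.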 The settings on record: S. cerevisiae rad50 strain growth inhibition; at 50.0 µM; stronger effect = higher value. The method, boiled down:
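Compounds were tested on a yeast strain with an engineered DNA damage repair alteration; the reported value is growth inhibition normalised to vehicle treatment.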

Assay [2] is described as follows: NCI Yeast Anticancer Drug Screen. Data for the mec2-1 strain (AID 157). The settings on record: S. cerevisiae mec2-1 strain, at 50.0 µM, stronger effect = higher value. In outline: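 Growth inhibition is read against vehicle-treated controls after compound exposure of the mec2-1 yeast strain, which is defective in DNA damage repair or cell cycle control.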
The nature of assay [3]: NCI Yeast Anticancer Drug Screen. Data for the sgs1 mgt1 strain (AID 161).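 Also: 0% = growth of cultures given vehicle only.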 As to conditions: S. cerevisiae sgs1 mgt1 strain, at 50.0 µM, stronger effect = higher value. In outline: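 Compounds are added to genetically altered yeast, and growth is compared with cultures given vehicle alone to give percent inhibition.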
The nature of assay [4]: NCI Yeast Anticancer Drug Screen. Data for the cln2 rad14 strain (AID 165).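 Also: 0% = growth equal to vehicle treated cultures.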 The settings on record: S. cerevisiae cln2 rad14 strain, at 50.0 µM, stronger effect = higher value. In outline: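 Growth inhibition, relative to vehicle-treated controls, is the read-out. The test organism is a yeast strain with defined genetic alterations, cln2 rad14.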
Assay [5] in a line: NCI Yeast Anticancer Drug Screen. Data for the bub3 strain (AID 167). As to conditions: S. cerevisiae bub3 mutant strain, at 50.0 µM, stronger effect = higher value. In outline: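 Growth of a checkpoint-deficient yeast mutant is measured after compound exposure. Values represent inhibition relative to vehicle.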
Assay [6] in a line: NCI Yeast Anticancer Drug Screen. Data for the mlh1 rad18 strain (AID 175). The settings on record: S. cerevisiae mlh1 rad18 strain growth inhibition; at 50.0 µM; stronger effect = higher value. In outline:
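Cells of a genetically altered yeast strain, deficient in DNA damage repair, were treated with compound. Their growth was then compared with that of vehicle-treated cultures to give inhibition.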

Regarding `CC1(C)OC2CC3COC(=O)C3CC2O1` (stereo unspecified), the growth inhibition is 9.35% in assay [1]; -4.85% in assay [2]; -8.45% in assay [3]; 1.6% in assay [4]; 30.2% in assay [5]; 17.9% in assay [6].
For `C/C(CC(O)(C(F)(F)F)C(F)(F)F)=N\NC(N)=O`, the growth inhibition is -38.5% in assay [1]; -44.5% in assay [2]; -22.5% in assay [3]; -1.45% in assay [4]; -5.35% in assay [5]; -15.8% in assay [6].
As for `O=C1/C(=C/c2ccccc2)CN(C(=O)CCN2CCOCC2)C/C1=C\c1ccccc1`, the growth inhibition in assay [1] is 34.2%; in assay [2], 7.15%; in assay [3] it was 73% (active); in assay [4], 31.6%; in assay [5], 66.8%; in assay [6], 86.8% (active).
As to `O=[N+]([O-])c1ccc(-c2cc[cH-]c2)cc1.[Fe+2].c1cc[cH-]c1`, the growth inhibition is -4.4% in assay [1]; 14.2% in assay [2]; 13.8% in assay [3]; 3.4% in assay [4]; 17.8% in assay [5]; -0.75% in assay [6].
Regarding `O=C(Nc1ccccc1CC(O)c1ccc2c(c1)OCO2)c1ccccc1` (stereo unspecified), the growth inhibition is 19.1% in assay [1]; -8.1% in assay [2]; 3.65% in assay [3]; -22.8% in assay [4]; 11.6% in assay [5]; 13.8% in assay [6].
On to `CC(O)CC(C)CO` (stereo unspecified), for which the growth inhibition was 23.1% in assay [1]; -20.3% in assay [2]; -9.5% in assay [3]; -55.5% in assay [4]; 15.2% in assay [5]; 18% in assay [6].
With `Nc1c(Cl)ncnc1Nc1cccc(C(F)(F)F)c1`, the growth inhibition in assay [1] is 9.9%; in assay [2], 38.4%; in assay [3], 53.1%; in assay [4], 10.1%; in assay [5], 41.6%; in assay [6], 66.5%.
Turning to `CC(=O)SC1CS(=O)(=O)CC1SC(C)=O` (stereo unspecified), the growth inhibition is 60.8% in assay [1]; 52.9% in assay [2]; 59% in assay [3]; 40.2% in assay [4]; 44.5% in assay [5]; 63.5% in assay [6].
`CC1CN=C(c2ccccn2)C(c2ccccn2)=N1` (stereo unspecified): the growth inhibition in assay [1] was 4.85%; in assay [2], 6.6%; in assay [3], 14.5%; in assay [4], -1.1%; in assay [5], 17.4%; in assay [6], 10.2%.
On to `CNC(=O)n1c(N)nc(-c2ccccc2)c1-c1ccccc1`, for which the growth inhibition was 14.3% in assay [1]; 4.55% in assay [2]; 18.4% in assay [3]; 1.7% in assay [4]; -22.1% in assay [5]; -46.9% in assay [6].
As for `O=C(O)CC(Cc1ccccc1)C(=O)O` (stereo unspecified), the growth inhibition was 1% in assay [1]; -3.45% in assay [2]; -26.1% in assay [3]; -17.8% in assay [4]; -31.9% in assay [5]; 2.05% in assay [6].
Take `CN(CCc1ccccn1)/[N+]([O-])=N/O` (tested in a mixture with another compound): the growth inhibition in assay [1] is -30.8%; in assay [2], -36.9%; in assay [3], 4.15%; in assay [4] it was 11.2%; in assay [5], -3.35%; in assay [6], -4.65%.
Turning to `CCOC1(OCC)CS(=O)(=O)C1c1ccccc1` (stereo unspecified), the growth inhibition in assay [1] was -1.2%; in assay [2] it was -10.2%; in assay [3] it was 1.95%; in assay [4] it was -26.2%; in assay [5] it was 12.6%; in assay [6] it was -18.6%.
Turning to `O=S(Cc1ccccc1)/C(=C/NC(=S)N=Nc1c(O)[nH]c2ccccc12)c1ccccc1` (stereo unspecified), the growth inhibition in assay [1] is 15.3%; in assay [2], -11.1%; in assay [3], 14.2%; in assay [4], 33.2%; in assay [5], -4.1%; in assay [6], -3.1%.
As to `Cc1nn(C(=O)c2ccccc2O)c2c1C(c1ccccc1)SC(N)=N2` (stereo unspecified), the growth inhibition is 16.6% in assay [1]; 17.6% in assay [2]; 25.2% in assay [3]; -5.25% in assay [4]; 30.9% in assay [5]; 9.3% in assay [6].
For `O=C(O)C1CC1Br` (stereo unspecified), the growth inhibition in assay [1] is 9.15%; in assay [2], -15.3%; in assay [3], -3.65%; in assay [4], -14.4%; in assay [5], 2.45%; in assay [6] it was 5.8%.
On to `COc1ccc2c(c1)CC/C(=C\c1ccccn1)C2=O`, for which the growth inhibition in assay [1] was 41.5%; in assay [2] it was 33.5%; in assay [3], 16.8%; in assay [4] it was 24.4%; in assay [5], 19.5%; in assay [6] it was 14.4%.
For `CCCNC(C#N)c1ccc(C(C#N)NCCC)cc1` (stereo unspecified), the growth inhibition in assay [1] is -4.6%; in assay [2] it was -10.4%; in assay [3], -12.6%; in assay [4], -5.9%; in assay [5] it was -23.8%; in assay [6], -7.8%.
Turning to `CC1(C)OC2(C)CCC1C1C2N1C(=O)Nc1cccc2ccccc12` (stereo unspecified), the growth inhibition in assay [1] is -9%; in assay [2] it was -9.5%; in assay [3] it was -1.35%; in assay [4] it was -6.5%; in assay [5], -3.75%; in assay [6], -22.8%.
Regarding `Cc1cc(O)c(C(c2c(O)cc(C)c(Cl)c2C)C(Cl)(Cl)Cl)c(C)c1Cl`, the growth inhibition was 26.1% in assay [1]; 21.9% in assay [2]; 30.9% in assay [3]; 39.6% in assay [4]; 20.6% in assay [5]; 18.2% in assay [6].
For `C/C(CC(=O)CCC(=O)Nc1cccc(C(F)(F)F)c1)=N\NC(=O)NN`, the growth inhibition in assay [1] was -25.8%; in assay [2], -16.8%; in assay [3] it was -26.4%; in assay [4], 1.95%; in assay [5], -13.9%; in assay [6], -15.8%.
